Measured values as given in PubChem BioAssay AID504334 (NMMLSC, 2011).
Unmarked numbers belong to inactive results.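 The calls were made as follows: active = response relative to DMSO over 150%; inconclusive = yeast strain with under 70 recorded events; inactive = the rest.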

Test: AGP1-GFP expression modulators, hit retest, confirmation, cell-based, flow cytometry, S. cerevisiae, cherry pick set 3 (AID 504334);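 also: median GFP fluorescence per well by flow cytometry over the all cells gate; ratio of sample to mean DMSO control signal so DMSO = 100% not 0%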
Details: S. cerevisiae AGP1-GFP strain, 3 h, at 10 µM, stronger effect = higher value

Question: Which percent response vs DMSO does the source give for Cc1ccc2c(c1N)C(=O)c1ccccc1C2=O here?
Answer: 105%

Question: For CN(C)C(=O)Oc1ccc(Cl)c2cccnc12, which percent response vs DMSO is on record?
Answer: 93.4%

Question: With CN(C)C(=O)Oc1ccnc2cc(Cl)ccc12 as the compound, how does the percent response vs DMSO read?
Answer: 104%

Question: Which percent response vs DMSO does the source give for C/C(O)=C(\C#N)C(=O)Nc1cc(Br)ccc1Br here?
Answer: 100%

Question: Which percent response vs DMSO does the source give for CN1CCN(c2ncnc3ccc(Br)cc23)CC1 here?
Answer: 103%

Question: For CCN1CCN(c2ncnc3ccc(Br)cc23)CC1, which percent response vs DMSO is on record?
Answer: 99.8%
